# SARS PLP yeast = inhibitors of SARS-CoV papain-like protease in yeast; S. cerevisiae expressing SARS-CoV PLpro, growth rescue; 0.19% of 330,000 active; Potency, µM (highest dose often 32.9 µM), usual class: activators; note: nearly all actives have a fitted effect of over 55% in size
# Pf growth 48h = inhibits P. falciparum growth in the first generation, 48 h; P. falciparum luciferase growth in erythrocytes, 48 h; Potency, µM (series often up to 28.7 µM), most hits filed as inhibitors; 5.9% of 310,000 active; active = well fitted inhibition curve with a large enough effect; inconclusive = small, poorly fitted or top-dose-only effect, or another doubt; inactive = no such curve, though single readings can be large or run the other way
#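 Compounds are pin-transferred into medium, infected erythrocytes (2% hematocrit, 0.1% parasitemia final) are added, and plates sit one parasite generation at 37 C in 5% CO2. Detection reagent is then added and luminescence measured.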
# NS1 function inh = inhibitors of influenza NS1 protein function; 0.4% of 270,000 active; Potency, µM (series often up to 46.1 µM); note: actives are rising curves; nearly all actives have a fitted effect of over 50% in size
#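 In this qHTS, NS1 from influenza A is expressed in budding yeast, where it slows growth. Cells are switched from glucose to 2% galactose medium (pH 6.0, -URA), treated with compound, and growth recovery is read at OD600.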
# Pf growth 96h = P. falciparum growth inhibition at 96 hour, primary screen for plastid delayed-death inhibitors. P. falciparum luciferase reporter growth, 96 h. Potency, µM (titrated, usually from 28.7 µM), actives largely listed as inhibitors. 6.9% of 320,000 active. AID 504834; active = well fitted inhibition curve with a large enough effect; inconclusive = small, poorly fitted or top-dose-only effect, or another doubt; inactive = no such curve, though single readings can be large or run the other way
#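 Two-generation exposure (96 h) targets delayed-death phenotype. Reporter parasites carrying integrated firefly luciferase, in red cells at 2% hematocrit and 0.05% parasitemia final, kept at 37 C, 5% CO2; luminescence loss indicates inhibition.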
# Hits are given with their value; . = inactive; ? = inconclusive; / = not tested or not shown. The list is not random: actives were taken first. Their share in the collection is about 10%. Unless noted, calls come from the whole dose curve.
SMILES,SARS PLP yeast,Pf growth 48h,NS1 function inh,Pf growth 96h
CCN(CC)S(=O)(=O)c1ccc2oc(C(=O)N3CCc4ccccc4C3)c(C)c2c1,.,?,.,9.3µM
CSc1nc(N)nc2c1ncn2CC(=O)NCCCN1CCCC1=O,.,/,/,/
O=C(OCc1ccc(Br)cc1)c1cccc(S(=O)(=O)N2CCCC2)c1,.,?,/,10µM
COc1ccc(C(=O)OCc2ccccc2F)cc1S(=O)(=O)N1CCCC1,.,9.3µM,/,13µM
CCc1ccc(-c2nc(CN3CCC(C(=O)N4CCN(c5ccccn5)CC4)CC3)c(C)o2)cc1,.,.,.,.
O=C(Cn1nc2ccccc2n1)N/N=C/c1cc([N+](=O)[O-])ccc1O,.,4.65µM,/,?
Cc1ccc(S(=O)(=O)NCC2CCC(C(=O)NCc3cccs3)CC2)cc1 (stereo unspecified),.,.,/,10.4µM
COc1ccc(C(=O)N2CCN(c3nc4cc(C)ccc4cc3C#N)CC2)c(OC)c1,.,2.1µM,.,.
CN1CCN(C(=O)CCN2C(=O)/C(=C\c3ccccc3F)SC2=S)CC1,.,?,.,12µM
CC(C)c1csc(CN2CCN(CCc3ccccc3)C(CCO)C2)n1 (stereo unspecified),.,?,.,1.7µM
COc1ccc2c(c1)[C@H]1[C@H](CO2)[C@H](c2ccccc2)[C@]2(C)C(=O)N(Cc3ccc(C)cc3)CC(=O)N12,.,/,/,/
Cc1cc(C)c(C)c(S(=O)(=O)N2CCN(C(=O)c3cc(=O)[nH]c4ccccc34)CC2)c1C,.,?,.,?
Cc1ccc(-c2nc(CC(=O)Nc3cccc(S(=O)(=O)NC4=NCCC4)c3)cs2)cc1,.,.,/,.
COc1ccc2cc3cc(C(=O)NCCCN4CCc5ccccc5C4)sc3nc2c1,.,?,.,?
CCOC(=O)N1CCN(C(=O)CSC2=NS(=O)(=O)c3ccccc3N2)CC1,.,.,/,.
CCc1noc(C)c1C(=O)Nc1nc(-c2ccc(OC)cc2OC)cs1,.,2.3µM,/,2.3µM
CCCNS(=O)(=O)c1ccc(OCC(=O)Nc2ccc3c(c2)OCCO3)c(C)c1,.,.,/,?
OCCN1CCN(CC(O)COc2ccc(Cl)cc2)CC1 (stereo unspecified),.,.,.,.
COc1ccccc1C(C)NC(=O)c1cc(=O)[nH]c2ccccc12 (stereo unspecified),.,.,.,?
CCCCNC(=O)C(c1ccc(-c2ccccc2)cc1)N(CCN1CCOCC1)C(=O)CCCCCN1C(=O)NC(c2ccc([N+](=O)[O-])cc2)C(C(=O)OCc2ccccc2)=C1C (stereo unspecified),.,1.3µM,?,3.3µM
COc1cccc(CNC(=O)CCC(=O)N2CCOCC2)c1,.,.,/,.
CCOc1ccccc1N(CC(=O)NCC1CCCO1)C(=O)CNS(=O)(=O)c1ccccc1 (stereo unspecified),.,.,.,15µM
CC1CCCCN1C(=O)C(=O)c1cn(CC(=O)N2CCCCCC2)c2ccccc12 (stereo unspecified),.,?,.,13µM
COc1ccc(/C=C2\SC(=O)N(CCNC(=O)C3CCN(S(=O)(=O)c4cccs4)CC3)C2=O)cc1,.,.,.,.
[O-][n+]1c2c(c3c4non(O)c4ccc31)CCCC2,.,/,.,12µM
SMILES,SARS PLP yeast,Pf growth 48h,NS1 function inh,Pf growth 96h
CC(C)Cc1nnc(NC(=O)CSc2ccccn2)s1,.,/,.,?
O=C(Cc1ccccc1)NNC(=O)c1cnccn1,.,.,.,.
Cc1nn(CC(=O)c2ccccc2)c(=O)c2nn(-c3ccccc3F)c(C)c12,.,.,.,?
Cc1cccc(OCc2ccc(C(=O)N3CCOCC3)o2)c1,.,.,.,.
CS(=O)(=O)Nc1nc2n(n1)C(c1ccccc1)CC(c1ccccc1)N2 (stereo unspecified),.,.,.,.
CCOC(=O)C(=O)NCC(c1cccs1)S(=O)(=O)c1ccc(F)cc1 (stereo unspecified),/,?,/,11.7µM
CC1CCN(CC(=O)N2c3ccccc3CCc3ccccc32)CC1,.,15µM,.,.
C=CC[C@H]1CC(C)=C[C@H](CC=C)N1,.,0.928µM,/,?
Cc1ccccc1OC(=O)c1cccnc1,.,.,.,?
Cc1cccc(C)c1NC(=S)N(Cc1cccs1)C1CCCC1,.,.,/,?
CCOc1ccc(/C=N/NC(=O)C(OC)c2ccccc2)cc1 (stereo unspecified),.,?,/,9.3µM
